# In PubChem BioAssay (NCATS):
# Records with an inconclusive call do not appear. Entries that show only a call come without a potency. The source made the active and inactive calls. Calls follow the shape of the dose curve; as a rule, active = well fitted activation curve with a large enough effect; inconclusive = small, poorly fitted or top-dose-only effect; inactive = flat fitted curve, though single readings scatter.
# Test: Validation screen for small molecules that induce DNA re-replication in SW480 colon adenocarcinoma cells (AID 504364)
# Conditions: DNA re-replication phenotype (high-content imaging); series mostly up to 46.1 µM
# Description: H Molecular Libraries Probe Production Network [MLPCN]
# NIH Chemical Genomics Center [NCGC]
# Assay Provider: Melvin DePamphilis, NICHD, NIH
# Eukaryotic cells normally restrict genome duplication to once per cell division. When this process is aberrant, DNA re-replication occurs when cells reinitiate DNA replication before the first round of replication is complete. DNA re-replication induces the DNA damage response, arrests cell proliferation, and triggers apoptosis. The cell cycle components cyclin A, Cdt-1, Cdc6 and geminin are critical regulators of this process and their misregulation results in DNA re-replication in normal and cancer cells. To identify compounds that induce re-replication in normal cells, an image-based assay was used to measure DNA content of nuclei, as detected by the fluorescent DNA binding dye, Hoechst. Cell nuclei were imaged by a fluorescence scanning plate imager and compounds that induce DNA re-replication were identified by the increase of nuclei with elevated fluorescence intensity.#
# For screening, 250 cells in 5 uL/well were dispensed into black clear 1536-well plates (Aurora) using a solenoid-based dispenser. Following transfer of 23 nL compound or DMSO vehicle by a pin tool, the plates were incubated 48 hr at 37 C and 5% CO2. After addition of 1 uL/well Hoescht stain, the plates were incubated 40 min at 37 C, 5% CO2 and total intensity of fluorescent objects (nuclei) were enumerated by an Acumen Explorer Ex3 (TTP LabTech) fluorescence scanning plate imager (405 nm excitation, 500-530 nm emission).
# Keywords: NIH Roadmap, MLPCN, MLI, MLSMR, qHTS, NCGC, DNA replication, cancer
row,Structure (SMILES),Potency
1,Clc1ccc(N2CC3CCC(C2)N3)nn1,inactive
2,CCCN1CC[C@@H]2c3cc(O)ccc3CC[C@@H]21,inactive
3,COc1ccc2c(c1)C13CCCCC1C(C2)N(C)CC3 (stereo not given),inactive
4,CC(=O)NBr,inactive
5,CN(N=O)c1ccc(O)c(O)c1,inactive
6,NC(=O)c1ccc(OCC(O)CN2CC=C(c3ccc(F)cc3)CC2)cc1 (stereo not given),inactive
7,C=CCN1CC[C@]23c4c5ccc(O)c4O[C@@H]2/C(=N/N=C2\CC[C@@]4(O)C6Cc7ccc(O)c8c7[C@@]4(CCN6CC=C)[C@@H]2O8)CC[C@@]3(O)C1C5,inactive
8,COc1ccc(CNC(=O)/C=C/c2ccc3[nH]cc(CCN(C)C)c3c2)cc1,inactive
9,O=C1C=CC(=O)C=C1,inactive
10,N[C@@H](Cn1oc(=O)[nH]c1=O)C(=O)O,inactive
11,CP(=O)(O)C1=CCNCC1,inactive
12,NCCc1ccc(S(=O)(=O)F)cc1,inactive
13,Ic1ccccc1CNC1C2CCN(CC2)C1C(c1ccccc1)c1ccccc1 (stereo not given),inactive
14,COc1ccc2[nH]c3c(c2c1)CCNC3,inactive
15,CCN(CC)c1ncnc2c1ncn2[C@@H]1O[C@H](COP(=O)(O)OP(=O)(O)C(Br)(Br)P(=O)(O)O)[C@@H](O)[C@H]1O,inactive
16,Clc1cc(I)cc(Cl)c1NC1=NCCN1,inactive
17,c1ccc2c(N3CCNCC3)cccc2c1,inactive
18,C[C@@H]1O[C@H](C[N+](C)(C)C)CS1,inactive
19,CC(Cc1ccc(OCC(=O)O)cc1)NCC(O)c1cccc(Cl)c1 (stereo not given),inactive
20,CC(N)c1cccc(Cl)c1Cl (stereo not given),inactive

row,Structure (SMILES),Potency
1,CCCN(CCC)C1CCc2cccc(O)c2C1 (stereo not given),inactive
2,CNC(=O)OCC[N+](C)(C)C,inactive
3,Oc1ccc2c3c1O[C@H]1c4oc5ccccc5c4C[C@@]4(O)C(C2)N(CC2CC2)CCC314 (stereo not given in full),inactive
4,CN1CCC(c2c[nH]c3ccc(O)cc23)CC1,inactive
5,N[C@@]1(C(=O)O)CC[C@@H](C(=O)O)C1,inactive
6,c1ccc2cc(CC3=NCCN3)ccc2c1,inactive
7,NC(=O)c1cc(N2CC2)c([N+](=O)[O-])cc1[N+](=O)[O-],inactive
8,C[N+](C)(C)CC#CCOC(=O)Nc1cccc(Cl)c1,inactive
9,OC1CCCCC1N1CCC(c2ccccc2)CC1 (stereo not given),inactive
10,C=CCN1CCC23c4c5ccc(O)c4O[C@H]2C(=O)CC[C@@]3(O)C1C5 (stereo not given in full),inactive
11,NC(=O)CI,inactive
12,C[Se]C[C@H](N)C(=O)O,inactive
13,CN1CCc2cccc(Cl)c2CC1,inactive
14,O=[N+]([O-])c1cc(O)c(O)c([N+](=O)[O-])c1,inactive
15,CCCN1CCCC2Cc3[nH]ncc3CC21 (stereo not given),inactive
16,C[N+]1(C)CCOC(O)(c2ccc(-c3ccc(C4(O)C[N+](C)(C)CCO4)cc3)cc2)C1 (stereo not given),inactive
17,Nc1ccc(CCN2CCN(c3cccc(C(F)(F)F)c3)CC2)cc1,inactive
18,NC(N)=NOCC[C@H](N)C(=O)O,inactive
19,C[N+]1(C)CCN(c2ccccc2)CC1,inactive
20,NCC(O)c1cc(O)c(O)cc1F (stereo not given),inactive
